M18AAP inhibitor: PfM18AAP enzyme inhibition; recombinant PfM18AAP, H-Glu-NHMec fluorogenic cleavage; inhibition, % at 7.35 µM; 290,000 tested, 1.2% active;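 active = inhibition above the campaign mean inhibition over all tested compounds plus 3 SD, cut at about 28% in these data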
Yeast superoxide: lowers age-related superoxide in aged yeast cells; S. cerevisiae aged cells, superoxide DHE fluorescence; active compounds read low; superoxide response (% of plate mean), % at 10 µM; 330,000 tested, 0.18% active; AID 2690;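 active = superoxide response under a set limit, about three screen SD below normal, cut at about 65% in these data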;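 also: yeast aged for seven days with compound at 30 °C before DHE staining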
A3A deaminase: inhibitors of human APOBEC3A DNA deaminase; recombinant A3A, FAM/TAMRA ssDNA deamination fluorescence; 330,000 tested, 0.41% active; AID 493011; inhibition, % at 20 µM; P31941;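 active = at least 40% inhibition at 20 µM here, with at most 30% in a related deaminase screen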
APOBEC3G inh: blocks human APOBEC3G single-stranded DNA deamination. Q9HC16. recombinant A3G, ssDNA deamination FAM/TAMRA fluorescence. inhibition, % at 20 µM. 330,000 tested, 0.28% active. AID 493012;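 active = inhibition of at least 40% at 20 µM, with no more than 30% in the related APOBEC3A deaminase screen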
Target sequence (Q9HC16 whole entry, looked up): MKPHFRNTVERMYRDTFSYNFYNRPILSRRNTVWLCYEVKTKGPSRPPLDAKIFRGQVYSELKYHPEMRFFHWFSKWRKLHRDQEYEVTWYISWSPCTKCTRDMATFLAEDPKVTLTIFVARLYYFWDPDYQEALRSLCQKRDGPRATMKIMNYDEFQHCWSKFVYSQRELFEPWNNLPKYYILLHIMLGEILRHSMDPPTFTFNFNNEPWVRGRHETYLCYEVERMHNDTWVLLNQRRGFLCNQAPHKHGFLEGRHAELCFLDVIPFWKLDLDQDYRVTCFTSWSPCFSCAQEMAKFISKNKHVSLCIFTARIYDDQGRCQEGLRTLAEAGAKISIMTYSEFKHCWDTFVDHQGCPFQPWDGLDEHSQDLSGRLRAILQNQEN
ALR H2O2 inh: blocks human ALR sulfhydryl oxidase activity. 290,000 tested, 3.8% active. P55789. inhibition, % (concentration not given with the values). purified ALR, DTT oxidation, H2O2 HRP-luminol luminescence;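 active = mean replicate inhibition above about 79%, with every replicate also reaching it, limit read from the data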
Target sequence (P55789 whole entry, looked up): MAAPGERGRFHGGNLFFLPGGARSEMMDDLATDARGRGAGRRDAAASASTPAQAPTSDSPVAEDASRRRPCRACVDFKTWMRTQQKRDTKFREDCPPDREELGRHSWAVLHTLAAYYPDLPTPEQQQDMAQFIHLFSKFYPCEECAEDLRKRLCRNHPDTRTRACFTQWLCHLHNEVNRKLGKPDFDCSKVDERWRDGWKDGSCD
NRP1-CendR mod: alters CendR peptide binding to human NRP-1. 360,000 tested, 0.85% active. inhibition, % at 25 µM. FAM-RPARPAR peptide binding to NRP-1, fluorescence polarization. O14786;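 active = inhibition or corrected inhibition above about 18%, plus a signal ratio from 0.5 to 1.5, limit read from the data, passing the limit was not always enough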
Hits are given with their value; 0 = inactive; - = no result shown. Only some compounds are listed: those with a hit (about 5.2% of all), similar ones and a draw of the others.

SMILES | M18AAP inhibitor | Yeast superoxide | A3A deaminase | APOBEC3G inh | ALR H2O2 inh | NRP1-CendR mod
CC(=O)c1ccc(N2CCN(C(=O)c3ccco3)CC2)c(F)c1 | 0 | 0 | 0 | 0 | 0 | 0
Cc1c(N=C2C=CC(=O)c3ccccc32)c(=O)n(-c2ccccc2)n1C | 0 | - | - | - | - | 38
CC(OC(=O)c1cc(Br)ccc1O)C(=O)Nc1ccc(S(=O)(=O)N2CCCC2)cc1 (stereo not given) | - | 0 | 0 | 0 | 0 | 25
COC(=O)C1N[C@@H]([C@@H](NC(=O)COc2ccccc2)C(=O)NCc2ccccc2)SC1(C)C (stereo not given in full) | - | - | 0 | 0 | 0 | 32
CN1C(=O)/C(=C/c2cn(CC(=O)N3CCCCC3)c3ccccc23)NC1=S | 0 | 0 | 0 | 0 | 0 | 0
N#Cc1ccccc1Sc1ccccc1N | 0 | 0 | 0 | 0 | 0 | 0
CC(C)OCCCNC(=O)c1sc(=S)n(C)c1N | 0 | 0 | 0 | 0 | - | 0
CC(=O)Nc1ccc(NC(=O)C2CC(=O)N(c3ccc(Cl)cc3)C2)cc1 (stereo not given) | 0 | 0 | 0 | 0 | 0 | 28
O=C(CSc1nnc(-c2cccnc2)n1-c1ccccc1)N1CCN(c2ccc(F)cc2)CC1 | 0 | 0 | 0 | 0 | 0 | 0
O=C(OCn1ncc(Cl)c(Cl)c1=O)c1cccc(C(F)(F)F)c1 | 0 | 0 | 0 | 0 | 97.1 | 0
Cc1cc(NCc2ccco2)nc(N2CCC(C(=O)NC3CCCCC3)CC2)n1 | 0 | 0 | 0 | 0 | 0 | 0
O=C(O)CCNc1cc(N2CCN(C(=O)c3ccco3)CC2)c2noc3c2c1C(=O)c1ccccc1-3 | 34.6 | 0 | 0 | 0 | 0 | 0
Clc1ccc(/C=N/Nc2ncnc3nc[nH]c23)cc1 | 0 | 0 | 0 | 0 | 93.1 | 0
Cc1nn(Cc2ccc(Cl)cc2Cl)c(C)c1NC(=O)CCl | 0 | 0 | 0 | 0 | 90 | 0
CCOC(=O)c1sc2nc(C)nc(SCC(=O)N(C)C3CCS(=O)(=O)C3)c2c1C (stereo not given) | 0 | 0 | 0 | 0 | 0 | 0
O=C(O)c1ccccc1C(=O)Nc1ccc(Nc2ccc([N+](=O)[O-])cc2[N+](=O)[O-])cc1 | 0 | 0 | 0 | 0 | 96 | 0
Cc1ccc(Cl)cc1NC(=O)COC(=O)CN1C(=O)C2CCCCC2C1=O (stereo not given) | - | 0 | 0 | 0 | - | 26.2
Cc1ccc(NC(=O)COC(=O)CSC(=S)N2CCOCC2)cc1C | 0 | 0 | 0 | 0 | - | 0
Cc1ccc(CN2CCN(Cc3c(C)nn(C(C)C)c3C)CC2CCO)o1 (stereo not given) | 0 | 0 | 0 | 0 | 0 | 18
Cc1ccc(NC(=O)c2ccc(=O)[nH]n2)cc1S(=O)(=O)Nc1ccc(SC(F)F)cc1 | - | 0 | 0 | 0 | 99 | 0
CC(=O)Nc1ccc(S(=O)(=O)NN=Cc2ccc(Cl)c(Cl)c2)cc1 | - | - | - | - | - | 0
Cc1ccc(N=c2sc(C)c(C)n2C)cc1 | 0 | 0 | 0 | 0 | 99 | 0
CCOC(=O)c1c(NC(=O)/C=C/C(=O)O)sc(C)c1-c1ccc(C)c(C)c1 | 0 | 0 | 0 | 0 | 98 | 0
O=C(O)COCc1nc2ccccc2s1 | 30.3 | 0 | 0 | 0 | 0 | 0
COc1ccccc1NC(=S)NNC(=O)c1ccccc1Br | 0 | 0 | 0 | 0 | 0 | 21
SMILES | M18AAP inhibitor | Yeast superoxide | A3A deaminase | APOBEC3G inh | ALR H2O2 inh | NRP1-CendR mod
O=C(O)c1cccc(N/N=C/c2ccc(-c3ccccc3)cc2)c1 | 0 | - | - | - | - | 0
Cc1ccc(NNC(=O)c2ccno2)cc1Cl | 0 | 0 | 0 | 0 | 98.5 | 0
COc1cccc2c(=O)c3cccc(N)c3[nH]c12 | 0 | 0 | 0 | 0 | - | 33
Cc1ccccc1N(CC(=O)NC1CCCCC1)C(=O)CCC(=O)Nc1nccs1 | 0 | 0 | 0 | 0 | 0 | 0
COc1ccc(OC)c(S(=O)(=O)N2CCCC(C(=O)NC3CC3)C2)c1 (stereo not given) | - | - | - | - | - | 0
Cn1cnnc1SCC(=O)c1cccc([N+](=O)[O-])c1 | 0 | 0 | 0 | 0 | 83 | 0
O=C(CSc1ccc(-c2ccccn2)nn1)c1ccc([N+](=O)[O-])cc1 | 0 | 0 | 0 | 0 | 0 | 0
COc1cccc(C2CC(C(F)(F)F)n3ncc(C(=O)NCc4ccco4)c3N2)c1 (stereo not given) | 0 | 0 | 0 | 0 | 0 | 0
O=C(Nc1ccc(-c2nc3ccc(NC(=O)c4cccs4)cc3[nH]2)cc1)c1cccs1 | 0 | 0 | 0 | 0 | - | 0
O=C/C(=C\Nc1ccccn1)c1nc2ccccc2o1 | 0 | 0 | 0 | 0 | 0 | 0
C=CCN(c1ccccc1)S(=O)(=O)c1cccc(C(=O)Nc2cc(C)ccn2)c1 | - | 0 | 0 | 0 | 0 | 0
CC1CCN(S(=O)(=O)N2CCC(C(=O)NCCN3CCOCC3)CC2)CC1 | 0 | 0 | 0 | 0 | 0 | 0
O=C(Nc1ccccc1Cl)c1cccs1 | 0 | 0 | 0 | 0 | - | 26
CCOc1ccc(C(=O)CCC(=O)NNC(=O)c2ccccc2O)cc1 | - | 0 | 0 | 0 | 0 | 0
COCCn1c(CCC(=O)O)ccc1-c1cccs1 | 0 | 0 | 0 | 0 | 81.4 | 0
O=C(O)c1cnn(-c2nc(-c3cccc(F)c3)cs2)c1C(F)(F)F | 0 | 0 | 0 | 0 | 0 | 0
C=CCSc1n[nH]c(-c2ccc(OCCCC)cc2)n1 | 0 | 0 | 0 | 0 | 0 | 0
CN1C/C(=C\c2ccc(N3CCOCC3)cc2)C(=O)/C(=C/c2ccc(N3CCOCC3)cc2)C1 | 0 | 0 | 0 | 0 | 79 | 0
O=C(CSCC(=O)OCn1nnc2ccccc2c1=O)Nc1ccc(Cl)cc1 | 0 | 0 | 0 | 0 | 98 | 0
Cc1ccc(CC(=S)N2CCOCC2)cc1 | 29 | 0 | 0 | 0 | 0 | 0
Cc1nc2ccccn2c(=O)c1NC(=O)c1ccco1 | - | - | - | - | - | 0
O=C(OCn1ncc(Br)c(Br)c1=O)c1ccccc1Cl | 0 | 0 | 0 | 0 | 0 | 0
NS(=O)(=O)c1cccc(NC(=O)CSc2nc3ccc(Cl)cc3[nH]2)c1 | 0 | 0 | 0 | 0 | 97 | 0
CN(C(=O)COc1ncnc2ccc(Br)cc12)C1CCCCC1 | - | - | - | - | - | 0
COC(=O)C1=C(CSc2nc3ccccc3o2)NC(=O)NC1c1cc(C)ccc1C (stereo not given) | 0 | 0 | 0 | 0 | 0 | 0
SMILES | M18AAP inhibitor | Yeast superoxide | A3A deaminase | APOBEC3G inh | ALR H2O2 inh | NRP1-CendR mod
O=c1nccc(N/N=C/c2ccccc2O)[nH]1 | 28.8 | 0 | 0 | 0 | 0 | 0
COC/C=C/C1=CC2=CC(=O)C(C)(OC(=O)c3cnc4ccccc4n3)C(=O)C2=CN1Cc1ccc(OC)cc1 (stereo not given) | - | 0 | 0 | 0 | - | 37
CCOC(=O)c1ccc(NC(=O)CN2C(=O)CSC2=O)cc1 | 0 | 0 | 0 | 0 | 100 | 0
CC1CCN(C(=O)Cn2nnc(-c3ccc([N+](=O)[O-])cc3)n2)CC1 | 0 | 0 | 0 | 0 | 0 | 0
CCC(=O)/C=C1\Sc2ccc(OC)cc2N1CCO | 29.5 | 0 | 0 | 0 | - | 0
COc1ccc(OC)c(S(N)(=O)=O)c1 | 0 | 0 | 0 | 0 | 0 | 0
CS(=O)(=O)N1CCC(C(=O)NCc2ccc(Cl)cc2Cl)CC1 | 0 | 0 | 0 | 0 | 0 | 0
COc1ccc(Br)cc1/C=N/Nc1cccc(C(=O)O)c1 | 0 | 0 | 0 | 0 | - | 0
CN(C)S(=O)(=O)c1ccc(Cl)c(C(=O)OCC(=O)NC(=O)NC2CCCC2)c1 | - | 0 | 0 | 0 | - | 0
CCCN1C(=O)c2ccccc2NC1c1ccc(O)c(OCC)c1 (stereo not given) | 0 | 0 | 0 | 0 | 86 | 0

Screening results (PubChem BioAssay)
